The full ranking holds about 3,200 compounds; the median of “TSA(with NAD+) / Primary screening (TSA) / delta Tm (K)” is about -0.04, and the highest 2% start at about 0.37. What follows is part of a selection rich in the highest values, with near analogues and random picks from the rest.
biological target: NAD-dependent deacetylase Sirtuin 1 (human, UniProt Q96EB6); assay: primary screen, delta tm; design: single well (n = 1, as 'the same TSA'); details: 10 µM
Description: A total of 3,192 compounds extracted from the proposed lists were first screened by thermal shift assay (TSA), which determined a melting temperature shift (ΔTm) of Sirtuin 1 upon the addition of a test compound at a concentration of 10 µM (n = 1) with primary hit criteria of ΔTm > 0.45 K or ΔTm < −1.5 K. Primary hits (48 compounds) were retested in the same assay at three concentrations (5, 10, 20 µM, n = 4) for hit confirmation and for dose-dependency check. Secondary hits (41 compounds) were checked their selectivity for Sirtuin 1 based on counterscreening on unrelated protein targets (bovine carbonic anhydrase (CA) and recombinant SH2 domain of hABL1 kinase (ABL1)) at three different concentrations (5, 10, 20 µM, n = 4), which yielded 38 hit compounds, hereafter referred to as TSA hits. The TSA screening above was conducted in the absence of NAD+. As noted, the structure of Sirtuin 1 is different in the presence of NAD+ and substrate. The chemical profile of TSA hits found from the different conditions could be different. […] As a result, 39 TSA hits were found.

Sequence of NAD-dependent deacetylase Sirtuin 1 (Q96EB6 2-747 limits assumed): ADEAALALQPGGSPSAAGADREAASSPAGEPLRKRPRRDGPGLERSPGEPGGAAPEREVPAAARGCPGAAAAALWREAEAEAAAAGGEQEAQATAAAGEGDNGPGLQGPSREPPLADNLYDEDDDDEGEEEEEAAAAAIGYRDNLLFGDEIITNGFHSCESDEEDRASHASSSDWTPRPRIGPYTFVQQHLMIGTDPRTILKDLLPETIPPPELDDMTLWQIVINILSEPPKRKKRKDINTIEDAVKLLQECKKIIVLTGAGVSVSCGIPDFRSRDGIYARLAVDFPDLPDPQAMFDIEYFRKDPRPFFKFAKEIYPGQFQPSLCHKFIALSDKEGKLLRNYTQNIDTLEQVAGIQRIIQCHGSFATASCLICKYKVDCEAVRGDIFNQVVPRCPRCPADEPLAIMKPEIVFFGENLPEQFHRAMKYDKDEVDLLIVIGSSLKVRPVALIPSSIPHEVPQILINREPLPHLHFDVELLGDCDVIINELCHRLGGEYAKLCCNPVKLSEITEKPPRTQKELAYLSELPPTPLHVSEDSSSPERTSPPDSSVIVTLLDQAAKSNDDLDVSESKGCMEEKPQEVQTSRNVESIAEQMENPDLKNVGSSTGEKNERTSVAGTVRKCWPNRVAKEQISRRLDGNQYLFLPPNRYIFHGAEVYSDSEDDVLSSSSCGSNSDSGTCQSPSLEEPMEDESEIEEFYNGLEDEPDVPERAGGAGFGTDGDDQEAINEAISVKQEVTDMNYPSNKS

| Compound | TSA(with NAD+) / Primary screening (TSA) / delta Tm (K) |
| --- | --- |
| NC1=Nc2nc3ccccc3n2C(c2ccc(-c3ccc(C(=O)O)cc3)o2)N1 (stereo not shown) | 1.27 K |
| O=C1NC(C(=O)O)=CC(c2ccccc2C(F)(F)F)N1 (stereo not shown) | -0.12 K |
| COc1cc(/C=N/NC(=O)c2cc3c(s2)CCCC3)ccc1OCC(=O)Nc1ccc(C)cc1 | 0.52 K |
| Nc1nc(COC(=O)c2cccc(NC(=O)c3cccs3)c2)nc(Nc2ccccc2)n1 | 0.42 K |
| Cc1nc(-c2ccccn2)[nH]c(=O)c1CC(=O)NCCc1cccc2cccnc12 | 0.28 K |
| CN(Cc1nc(-c2cccnc2)no1)Cc1c[nH]nc1-c1cccnc1 | -0.01 K |
| Cc1nc(N2CCC(C(N)=O)CC2)c2c3c(sc2n1)CCCC3 | 0.57 K |
| O=C(Nc1cccc(S(=O)(=O)N2CCOCC2)c1)c1cc(-c2ccccc2)nn1-c1ccccc1 | -0.04 K |
| O=C(Nc1cccc(S(=O)(=O)N2CCOCC2)c1)c1cn(-c2ccccc2)nc1-c1ccccc1 | 0.12 K |
| O=C1CCc2cc(NC(=O)c3cccnc3)ccc2N1 | -0.13 K |
| CCCOc1ccc(C2C(C(=O)c3ccc(F)cc3)=C(O)C(=O)N2CCCN2CCOCC2)cc1 (stereo not shown) | 0.06 K |
| CCN(CC(=O)Nc1ccc(OC)cc1)CC(=O)Nc1ccc(C(N)=O)cc1 | -0.04 K |
| CN(c1ccccc1)S(=O)(=O)c1cccc(NC(=O)CCCc2c[nH]c3ccccc23)c1 | 0.39 K |
| Cc1cc(F)ccc1N1CCCC(Nc2ccc3nnnn3n2)C1 (stereo not shown) | 0.68 K |
| COC(=O)c1ccc2[nH]c3c(c2c1)CN(S(C)(=O)=O)CC3 | 0.16 K |
| N#CCCC(C#N)CN1CCC(CCc2ccc(O)cc2)CC1 (stereo not shown) | -0.14 K |
| O=C(Nc1ccc(Oc2ncccn2)cc1)c1ccc(S(=O)(=O)Nc2ccc(F)cc2)cc1 | 0.06 K |
| O=C(O)CCCc1ccc2c(c1)-c1ccccc1C2 | 0.06 K |
| COc1ccc(NC(=O)c2ccc(NC(=O)c3cnoc3C)cc2)cc1OCc1cccnc1 | 0.05 K |
| NC(=O)CC1CCN(C(=O)CCc2c[nH]c3ccccc23)CC1 | -0.03 K |
| O=C1/C(=C/NNC(=O)C23CC4CC(CC(C4)C2)C3)c2ccccc2C(=O)N1Cc1ccccc1 | 0.56 K |
| COc1ccc(CN2C(=O)/C(=C/NNC(=O)CC34CC5CC(CC(C5)C3)C4)c3ccccc3C2=O)cc1 | 0.06 K |
| CN(CCC#N)C(=O)C(C)(C)c1ccccc1 | -0.08 K |
| Cc1sc2ncnc(N3CCC(C(N)=O)CC3)c2c1C | 0.06 K |
| Cc1ccc(N(C)S(=O)(=O)c2cccc(C(=O)Nc3cccc(C#N)c3)c2)cc1 | 0.28 K |
| CC(=O)Nc1ccc(NC(=O)c2cccc(S(=O)(=O)N(C)c3ccc(C)cc3)c2)cc1 | -0.04 K |
| O=C1/C(=C/c2ccc(OC(F)F)cc2OC(F)F)Oc2cc(O)ccc21 | 0.37 K |
| COCC(C)N (stereo not shown) | -0.04 K |

| Compound | TSA(with NAD+) / Primary screening (TSA) / delta Tm (K) |
| --- | --- |
| COc1ccc(NC(=O)c2cccc(S(=O)(=O)N(C)c3ccc(OC)cc3)c2)cc1 | -0.02 K |
| Cc1c(CCC#N)c(Cl)n2c(nc3ccccc32)c1C#N | -0.03 K |
| CN(c1ccccc1)S(=O)(=O)c1cccc(NC(=O)COC(=O)C23CC4CC(CC(C4)C2)C3)c1 | 0.13 K |
| COc1ccc(N2C(=O)/C(=C/NNC(=O)C34CC5CC(CC(C5)C3)C4)c3ccccc3C2=O)cc1 | 0.18 K |
| NC(=O)C1CCN(c2nc(CN3CCCCC3)nc3sc4c(c23)CCC4)CC1 | -0.19 K |
| O=C(CN1CCN(Cc2cscn2)CC1)NC(c1ccccc1)C1CC1 (stereo not shown) | 0.03 K |
| O=C(CCc1c[nH]c2ccccc12)Nc1ccc2nc[nH]c(=O)c2c1 | 0.27 K |
| NC(=O)c1csc(C(=O)NCCc2cc(F)cc3c2OCOC3)c1 | -0.03 K |
| Cc1ccc(OCc2nc3ccccc3n2Cc2ccccc2)cc1 | -0.21 K |
| O=C(CSc1nnc(NCC2CCCO2)s1)Nc1nc(-c2cc(F)ccc2F)cs1 (stereo not shown) | 0.01 K |
| COc1ccc2cc(/C=C/C(=O)Nc3ccc(C(N)=O)cc3)ccc2c1 | 0.76 K |
| O=C(CCc1nc2ccccc2o1)N1CCN(C(c2ccc(F)cc2)c2ccc(F)cc2)CC1 | -0.01 K |
| CCOc1ccc(/C=C(/C#N)C(=O)c2c[nH]c3cc(F)ccc23)cc1 | -0.03 K |
| O=C(O)c1ccc2[nH]c(S)nc2c1 | -0.13 K |
| COc1cc(C=C(C(=O)NCC2CCCO2)C(=O)NCC2CCCO2)ccc1OCC(=O)Nc1ccc(C)cc1 (stereo not shown) | -0.15 K |
| O=C(Nc1cccc(S(=O)(=O)N2CCOCC2)c1)c1ccccc1Cc1ccccc1 | -0.09 K |
| COC1CCCC1NC(=O)Cc1sc(S)nc1C (stereo not shown) | -0.26 K |
| COc1cccc(-c2nc(CSc3nnc(-c4ccco4)n3Cc3ccccc3)cs2)c1 | -0.16 K |
| O=C(CCc1ccccc1)Nc1ccccc1Cc1ccccc1 | -0.06 K |
| COC(=O)c1cc(-c2csc(NC(=O)c3cccc(NC(=O)c4cnoc4C)c3)n2)c[nH]1 | 0.67 K |
| O=C(Nc1cc(S(=O)(=O)N2CCOCC2)ccc1O)C1=COCCO1 | -0.16 K |
| Cc1ccc(C(=O)OCc2ccc(C(=O)Nc3ccccc3)cc2)cc1 | -0.18 K |
| CC(C(=O)NC(c1ccccc1)C1CC1)n1cnc2ccccc21 (stereo not shown) | 0.05 K |
| Cc1nc(N2CCC(C(N)=O)CC2)c2c3c(sc2n1)CCCCC3 | 0.66 K |
| COc1cccc(C(C)NCc2ccc3[nH]c(=O)[nH]c3c2)c1 (stereo not shown) | -0.08 K |
| C=CCOc1ccc(C2C(C(=O)c3ccc(C)o3)=C(O)C(=O)N2CCCN2CCOCC2)cc1 (stereo not shown) | -0.04 K |
| Cc1ccc(C(=O)Nc2nc3ccc(NS(=O)(=O)c4ccc5c(c4)CCC(=O)N5)cc3s2)s1 | 0.46 K |

— publication PMC6925144, “A prospective compound screening contest identified broader inhibitors for Sirtuin 1” (Scientific Reports, 2019)
